Results reported in PubChem BioAssay (NCATS).
Results filed as inconclusive are left out. A call without a number means that no potency is given here. Active and inactive are the calls of the source. The call rests on the fitted dose curve; in most records, active means well fitted curve in the direction sought with a large enough effect; inconclusive means small, poorly fitted or top-dose-only effect, or another doubt; inactive means no such curve, though single readings can be large; an effect the other way counts as inactive or inconclusive.

target: Luciferin 4-monooxygenase (Photinus pyralis) (UniProt P08659); experiment: Primary firefly luciferase (FLuc) qHTS assay for identification of artifact compounds. (AID 1845220); details: purified firefly luciferase, luminescence, 5 min; series mostly up to 54.1 µM; further: nearly all actives have a fitted effect of over 60% in size
Outline: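 Titrated compounds were incubated 15 min at RT, protected from light, with luciferin and ATP at 10 uM; reaction started with 10 nM FLuc, luminescence imaged at 5 min, and concentration-response fitted by Hill equation.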

Row | Structure (SMILES) | outcome
1 | CCCCc1ncc(/C=C(\Cc2cccs2)C(=O)O)n1Cc1ccc(C(=O)O)cc1 | inactive
2 | COc1ccc2cc1Oc1ccc(cc1)C[C@H]1c3c(cc4c(c3Oc3cc5c(cc3OC)CCN(C)[C@@H]5C2)OCO4)CCN1C | inactive
3 | CCOc1nc2cccc(C(=O)O)c2n1Cc1ccc(-c2ccccc2-c2nn[nH]n2)cc1 | inactive
4 | O=C1Nc2ccc(Cl)cc2[C@@](C#CC2CC2)(C(F)(F)F)O1 | inactive
5 | Cc1ccc2nc(N)[nH]c(=O)c2c1Sc1ccncc1 | inactive
6 | Cc1cc(N)c2ccccc2[n+]1CCCCCCCCCC[n+]1c(C)cc(N)c2ccccc21 | inactive
7 | COc1ccc(Cl)cc1C(=O)NCCc1ccc(S(=O)(=O)NC(=O)NC2CCCCC2)cc1 | inactive
8 | CCN(CC)CCCC(C)Nc1c2ccc(Cl)cc2nc2ccc(OC)cc12 (configuration not stated) | inactive [at 25.7 µM]
9 | Nc1nc2c(ncn2CCC(CO)CO)c(=O)[nH]1 | inactive
10 | CC(C)(O)c1ccccc1CC[C@@H](SCC1(CC(=O)O)CC1)c1cccc(/C=C/c2ccc3ccc(Cl)cc3n2)c1 | inactive

tested on: not listed separately; experiment: Primary fluorescence-based thiol-reactive (MSTI) qHTS assay for identification of artifact compounds. (AID 1845221); details: MSTI thiol-reactivity probe, 1 h; series mostly up to 53.8 µM;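 further: thiol-reactive compounds lower the probe fluorescence signal; nearly all actives have a fitted effect of over 65% in size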
Outline: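 One-hour, room-temperature, dark incubation of compound with 4 uM MSTI in PBS (pH 7.4, 2% DMSO) precedes a fluorescence read at 525 nm excitation, 598 nm emission; Hill-equation fitting yields concentration-response values.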

Row | Structure (SMILES) | Potency
11 | CCCCc1ncc(/C=C(\Cc2cccs2)C(=O)O)n1Cc1ccc(C(=O)O)cc1 | inactive
12 | COc1ccc2cc1Oc1ccc(cc1)C[C@H]1c3c(cc4c(c3Oc3cc5c(cc3OC)CCN(C)[C@@H]5C2)OCO4)CCN1C | inactive
13 | CCOc1nc2cccc(C(=O)O)c2n1Cc1ccc(-c2ccccc2-c2nn[nH]n2)cc1 | inactive
14 | O=C1Nc2ccc(Cl)cc2[C@@](C#CC2CC2)(C(F)(F)F)O1 | inactive
15 | Cc1cc(N)c2ccccc2[n+]1CCCCCCCCCC[n+]1c(C)cc(N)c2ccccc21 | inactive
16 | COc1ccc(Cl)cc1C(=O)NCCc1ccc(S(=O)(=O)NC(=O)NC2CCCCC2)cc1 | inactive
17 | Cc1cc(C(C#N)c2ccc(Cl)cc2)c(Cl)cc1NC(=O)c1cc(I)cc(I)c1O (configuration not stated) | inactive
18 | CCN(CC)CCCC(C)Nc1c2ccc(Cl)cc2nc2ccc(OC)cc12 (configuration not stated) | inactive
19 | Nc1nc2c(ncn2CCC(CO)CO)c(=O)[nH]1 | inactive
20 | CC(C)(O)c1ccccc1CC[C@@H](SCC1(CC(=O)O)CC1)c1cccc(/C=C/c2ccc3ccc(Cl)cc3n2)c1 | inactive

tested on: Nanoluciferase (engineered Oplophorus gracilirostris luciferase); experiment: Primary Nanoluciferase (NLuc) qHTS assay for identification of artifact compounds. (AID 1845222); details: NLuc-conditioned medium, Nano-Glo luminescence, 5 min; series mostly up to 54.1 µM;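 further: NLuc secreted into diluted conditioned medium of S16 cells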
Outline: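 qHTS format, against NLuc in S16 cell-conditioned medium. Nano-Glo substrate 1:100 was added after 15 min at room temperature. Luminescence was taken after a further 5 min.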

Row | Structure (SMILES) | outcome
21 | CCCCc1ncc(/C=C(\Cc2cccs2)C(=O)O)n1Cc1ccc(C(=O)O)cc1 | inactive
22 | COc1ccc2cc1Oc1ccc(cc1)C[C@H]1c3c(cc4c(c3Oc3cc5c(cc3OC)CCN(C)[C@@H]5C2)OCO4)CCN1C | inactive
23 | O=C1Nc2ccc(Cl)cc2[C@@](C#CC2CC2)(C(F)(F)F)O1 | inactive
24 | Cc1ccc2nc(N)[nH]c(=O)c2c1Sc1ccncc1 | inactive
25 | Cc1cc(N)c2ccccc2[n+]1CCCCCCCCCC[n+]1c(C)cc(N)c2ccccc21 | inactive
26 | Cc1cc(C(C#N)c2ccc(Cl)cc2)c(Cl)cc1NC(=O)c1cc(I)cc(I)c1O (configuration not stated) | inactive
27 | CCN(CC)CCCC(C)Nc1c2ccc(Cl)cc2nc2ccc(OC)cc12 (configuration not stated) | inactive
28 | Nc1nc2c(ncn2CCC(CO)CO)c(=O)[nH]1 | inactive
29 | CC(C)(O)c1ccccc1CC[C@@H](SCC1(CC(=O)O)CC1)c1cccc(/C=C/c2ccc3ccc(Cl)cc3n2)c1 | inactive

tested on: not listed separately; experiment: Primary redox qHTS assay for identification of artifact compounds. (AID 1845223); details: Amplex Red/HRP redox cycling with DTT, fluorescence; series mostly up to 53.8 µM
Outline: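 Amplex Red (25 uM) and HRP (250 mU/mL) in HBSS, with compounds for 15 min, then 250 uM DTT for 30 min, room temperature, dark. Fluorescence 525/598 nm read; normalized to DMSO and 10 uM DA3003; Hill fit.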

Row | Structure (SMILES) | outcome
30 | CCCCc1ncc(/C=C(\Cc2cccs2)C(=O)O)n1Cc1ccc(C(=O)O)cc1 | inactive
31 | COc1ccc2cc1Oc1ccc(cc1)C[C@H]1c3c(cc4c(c3Oc3cc5c(cc3OC)CCN(C)[C@@H]5C2)OCO4)CCN1C | inactive
32 | CCOc1nc2cccc(C(=O)O)c2n1Cc1ccc(-c2ccccc2-c2nn[nH]n2)cc1 | inactive
33 | O=C1Nc2ccc(Cl)cc2[C@@](C#CC2CC2)(C(F)(F)F)O1 | inactive
34 | Cc1ccc2nc(N)[nH]c(=O)c2c1Sc1ccncc1 | inactive
35 | Cc1cc(N)c2ccccc2[n+]1CCCCCCCCCC[n+]1c(C)cc(N)c2ccccc21 | inactive
36 | Cc1cc(C(C#N)c2ccc(Cl)cc2)c(Cl)cc1NC(=O)c1cc(I)cc(I)c1O (configuration not stated) | inactive
37 | CCN(CC)CCCC(C)Nc1c2ccc(Cl)cc2nc2ccc(OC)cc12 (configuration not stated) | inactive
38 | Nc1nc2c(ncn2CCC(CO)CO)c(=O)[nH]1 | inactive
39 | CC(C)(O)c1ccccc1CC[C@@H](SCC1(CC(=O)O)CC1)c1cccc(/C=C/c2ccc3ccc(Cl)cc3n2)c1 | inactive

target: Cytochrome P450 3A4 (Homo sapiens) (UniProt P08684); experiment: qHTS for inhibitors of CYP3A4 against the NCATS DSHEA and TCM libraries (AID 1919971); details: recombinant CYP3A4 enzyme activity, luminescence qHTS; series mostly up to 34.1 µM;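 further: inhibition lowers luminescence from luciferin made by CYP3A4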
Outline: (§1)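 Luminescent P450-Glo format: compounds preincubated 15 min with enzyme and luciferin substrate, reaction run 30-45 min after NADPH regeneration solution. Intraplate controls: ketoconazole for CYP3A4 and CYP2C19, sulfaphenazole for CYP2C9.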

Sequence of Cytochrome P450 3A4 (Homo sapiens) (P08684 whole entry, looked up): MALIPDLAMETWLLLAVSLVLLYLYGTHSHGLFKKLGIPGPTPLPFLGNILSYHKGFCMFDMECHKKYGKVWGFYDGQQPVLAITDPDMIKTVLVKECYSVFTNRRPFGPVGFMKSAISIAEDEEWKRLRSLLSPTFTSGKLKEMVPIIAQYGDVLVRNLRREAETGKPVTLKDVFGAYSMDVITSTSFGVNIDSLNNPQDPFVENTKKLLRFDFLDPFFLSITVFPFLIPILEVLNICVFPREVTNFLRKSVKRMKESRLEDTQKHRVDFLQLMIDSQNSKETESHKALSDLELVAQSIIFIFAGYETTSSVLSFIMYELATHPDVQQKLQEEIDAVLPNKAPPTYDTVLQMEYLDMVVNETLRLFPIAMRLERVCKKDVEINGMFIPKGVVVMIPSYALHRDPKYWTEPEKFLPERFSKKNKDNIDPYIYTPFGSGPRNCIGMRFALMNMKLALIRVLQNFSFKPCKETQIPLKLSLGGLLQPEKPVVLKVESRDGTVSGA

Row | Structure (SMILES) | outcome
40 | O=C1O[C@H]([C@@H](O)CO)C(O)=C1O | inactive
41 | CC12CCC(CC1)C(C)(C)O2 | inactive
42 | O=C(O)c1ccccc1O | inactive
43 | NC(N)=NCCC[C@H](N)C(=O)O | inactive

target: Cytochrome P450 2D6 (Homo sapiens) (UniProt P10635); experiment: qHTS for inhibitors of CYP2D6 against the NCATS DSHEA and TCM libraries (AID 1919972); details: CYP2D6 enzymatic inhibition, luminescence qHTS; series mostly up to 34.1 µM
Outline: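 Luminescent P450-Glo read-out of CYP2D6 turnover of a luciferin substrate after NADPH-driven reaction of 30-45 min at room temperature. Compounds were first preincubated 15 min with enzyme at titrated concentrations; quinidine was the intraplate control.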

Sequence of Cytochrome P450 2D6 (Homo sapiens) (P10635 whole entry, looked up): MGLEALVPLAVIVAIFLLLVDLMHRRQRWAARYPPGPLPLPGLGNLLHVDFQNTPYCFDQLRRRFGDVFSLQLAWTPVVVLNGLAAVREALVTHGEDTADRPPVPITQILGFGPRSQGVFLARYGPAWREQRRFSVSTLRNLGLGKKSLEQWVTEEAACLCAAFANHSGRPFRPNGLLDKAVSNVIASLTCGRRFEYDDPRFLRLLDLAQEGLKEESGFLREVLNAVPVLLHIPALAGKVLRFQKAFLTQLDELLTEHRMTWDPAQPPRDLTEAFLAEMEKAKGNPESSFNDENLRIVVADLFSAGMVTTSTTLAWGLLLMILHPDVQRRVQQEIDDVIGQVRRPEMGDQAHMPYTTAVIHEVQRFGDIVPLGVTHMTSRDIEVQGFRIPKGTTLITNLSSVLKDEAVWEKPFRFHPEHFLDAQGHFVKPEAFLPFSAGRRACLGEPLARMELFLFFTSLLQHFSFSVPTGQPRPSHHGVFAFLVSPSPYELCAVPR

Row | Structure (SMILES) | outcome
44 | CC1=C(C/C=C(\C)CCC[C@H](C)CCC[C@H](C)CCCC(C)C)C(=O)c2ccccc2C1=O | inactive
45 | O=C1O[C@H]([C@@H](O)CO)C(O)=C1O | inactive
46 | CC12CCC(CC1)C(C)(C)O2 | inactive
47 | O=C(O)c1ccccc1O | inactive
48 | NC(N)=NCCC[C@H](N)C(=O)O | inactive

target: Cytochrome P450 2C9 (Homo sapiens) (UniProt P11712); experiment: qHTS for inhibitors of CYP2C9 against the NCATS DSHEA and TCM libraries (AID 1919973); details: recombinant CYP2C9 enzyme activity, luminescence; series mostly up to 34.1 µM;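 further: luminogenic pro-luciferin CYP2C9 substrate turned into luciferin with NADPH regeneration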
Outline: as §1

Sequence of Cytochrome P450 2C9 (Homo sapiens) (P11712 whole entry, looked up): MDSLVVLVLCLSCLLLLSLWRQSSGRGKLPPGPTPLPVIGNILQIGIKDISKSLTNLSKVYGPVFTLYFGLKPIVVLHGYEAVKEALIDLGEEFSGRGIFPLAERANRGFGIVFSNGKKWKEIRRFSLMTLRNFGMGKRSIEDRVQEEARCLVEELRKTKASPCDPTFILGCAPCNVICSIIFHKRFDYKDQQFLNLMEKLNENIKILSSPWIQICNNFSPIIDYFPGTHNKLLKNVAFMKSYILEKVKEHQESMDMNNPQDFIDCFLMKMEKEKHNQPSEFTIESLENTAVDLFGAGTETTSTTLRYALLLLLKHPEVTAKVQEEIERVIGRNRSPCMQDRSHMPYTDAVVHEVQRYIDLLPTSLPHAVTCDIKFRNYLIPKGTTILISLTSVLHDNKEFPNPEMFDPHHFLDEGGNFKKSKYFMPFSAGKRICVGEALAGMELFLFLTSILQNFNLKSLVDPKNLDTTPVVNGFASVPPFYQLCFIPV

Row | Structure (SMILES) | outcome
49 | O=C1O[C@H]([C@@H](O)CO)C(O)=C1O | inactive
50 | CC12CCC(CC1)C(C)(C)O2 | inactive
51 | O=C(O)c1ccccc1O | inactive
52 | NC(N)=NCCC[C@H](N)C(=O)O | inactive
